dFosB act-1: mouse delta FosB homodimer activation | actives 0.99% (n = 340,000) | P13346 | AID 493131 | purified delta FosB, TAMRA-CDK5 oligo fluorescence polarization; percent of positive-control signal above neutral wells | activation, % at 25 µM;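 active means mean activation above about 17%, with every replicate also reaching it, limit read from the data, passing the limit was not always enough; inconclusive means only one of the two conditions met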
Target sequence (P13346 whole entry, looked up): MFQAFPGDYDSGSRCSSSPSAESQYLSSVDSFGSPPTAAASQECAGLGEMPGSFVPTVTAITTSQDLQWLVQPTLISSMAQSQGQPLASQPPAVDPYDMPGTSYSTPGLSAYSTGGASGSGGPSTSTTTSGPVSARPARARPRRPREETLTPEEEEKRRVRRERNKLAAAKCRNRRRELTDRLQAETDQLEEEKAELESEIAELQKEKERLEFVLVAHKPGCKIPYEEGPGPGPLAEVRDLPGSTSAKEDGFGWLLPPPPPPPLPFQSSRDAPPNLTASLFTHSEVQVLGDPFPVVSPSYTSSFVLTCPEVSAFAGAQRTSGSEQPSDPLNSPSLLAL
RAD52 anneal inh: blocks human RAD52 DNA annealing. P43351. recombinant RAD52 DNA annealing, FRET fluorescence. inhibition, % at 18.7 µM. actives 0.46% (n = 360,000). AID 651710;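 active means every replicate showing at least 50% inhibition; inconclusive means mean inhibition at least 50% but not in every replicate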
DENV2 CPE rescue: inhibitors of DENV2 cytopathic effect | DENV2-infected cells, cytopathic effect rescue, plate reader | CPE inhibition, % at 9.99 µM | actives 1.7% (n = 350,000) | AID 651640; in the data active means CPE inhibition above about 20%, passing the limit was not always enough; inconclusive means no clear call, values can overlap the other calls; tested in BHK-21 cells
GSIS activator: primary screen for activators of insulin secretion dependent on glucose, INS-1E cells, GLuc reporter luminescence | INS-1E GLuc reporter insulin secretion, 2-3 h | activation, % at 16.6 µM | actives 0.61% (n = 370,000);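 active means lowest replicate activation of at least 40%, so every replicate reaches that level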
RAD54 inh: RAD54 (human) branch migration inhibition; Q92698; RAD54 Holliday junction branch migration, FAM/BHQ fluorescence; inhibition, % at 10.4 µM; actives 0.14% (n = 360,000); AID 602329;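 active means mean normalized replicate activity at least 40 and at least half of replicates scoring 40 or more; inconclusive means only one of the two criteria met; inactive means mean below 40 and under half of replicates reaching 40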;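 further: inhibitors cause a drop in the FAM fluorescence signal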
MLL AF4-AF9 inh: inhibitors of human MLL-AF4/AF9 interaction; actives 0.47% (n = 350,000); inhibition, % at 10 µM; P42568; AlphaScreen, biotin-AF4 peptide binding to FLAG-AF9;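 active means every replicate reaching a set inhibition limit, whatever the replicate mean, cut at about 25% in these data; inconclusive means mean inhibition reaches that limit but some replicates miss it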
dFosB act-2: enhances mouse delta FosB homodimer binding to DNA; activation, % at 24.9 µM; purified delta FosB, TAMRA-CDK5 oligo fluorescence polarization; normalised: neutral wells 0, positive control 100; 2,400 tested, under 10 active; AID 588690; shares compounds with dFosB act-1;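 active means highest replicate activation at or above 34% and every replicate reaching that threshold; inconclusive means meets only one of the two criteria; inactive means meets neither criterion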;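 further: higher polarization means more probe DNA bound by delta FosB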
Numbers stand for hits; i = inactive; ? = inconclusive; nt = no result given. Most compounds without a hit are left out; they make up all but 3.1% or so of the library.

SMILES | dFosB act-1 | RAD52 anneal inh | DENV2 CPE rescue | GSIS activator | RAD54 inh | MLL AF4-AF9 inh | dFosB act-2
COc1ccc(S(=O)(=O)N(C)C[C@@H]2Oc3ccc(NS(=O)(=O)c4ccccc4)cc3C(=O)N([C@@H](C)CO)C[C@@H]2C)cc1 | nt | nt | nt | i | i | nt | nt
CC(c1ccccc1)N(NC(=O)C(O)(c1ccccc1)c1ccccc1)C(=O)c1ccccc1 (stereo not drawn) | 38 | i | i | nt | i | i | i
O=C(Nc1nc2c(F)cc(F)cc2s1)c1ccco1 | i | i | i | i | i | i | nt
COc1ccc(Cl)cc1NC(=O)CSc1nc(NS(=O)(=O)c2ccc(C)cc2)cc(=O)[nH]1 | 28 | i | i | i | i | i | i
COC(=O)c1ccc(COC(=O)c2ccc(S(=O)(=O)N3CCC(C)CC3)cc2)o1 | i | nt | nt | nt | nt | nt | nt
CCC(=O)N[C@H]1CC[C@@H](CCNC(=O)Nc2ccc(F)cc2)O[C@H]1CO | nt | i | i | i | i | i | nt
Cc1ccc(-c2cc(C(=O)Nc3ccc(S(=O)(=O)N4CC(C)OC(C)C4)cc3)[nH]n2)c(O)c1 (stereo not drawn) | 42 | i | i | i | nt | i | i
Cc1ccc(CNC(=O)c2cc3c(=O)n4ccccc4nc3n(Cc3ccco3)c2=N)cc1 | 25.2 | i | nt | i | i | nt | i
CC[C@@H]1CC=CC[C@@H](C)Oc2ccccc2C(=O)N(C)[C@H](C(C)C)C(=O)N1 (mixture of isomers) | nt | nt | nt | i | nt | nt | nt
COc1ccc(CN(C)C[C@H]2Oc3ccc(NC(=O)NC4CCCCC4)cc3C(=O)N([C@@H](C)CO)C[C@@H]2C)cc1 | nt | i | i | i | i | i | nt
Cc1ccccc1CNc1ccc(C(CC(N)=O)NC(=O)c2ccccc2)cc1[N+](=O)[O-] (stereo not drawn) | 28 | i | nt | nt | i | i | i
CN1/C(=C\C(=O)CSc2nnc(N)s2)C(C)(C)c2ccccc21 | i | i | i | i | i | i | nt
Cc1c(Cl)cccc1NC(=O)Cn1cc(C(F)(F)F)cc(Cl)c1=O | 57 | i | i | i | nt | i | i
O=C(Nc1ccccc1Cc1ccccc1)C1CC(=O)N(c2ccc3c(c2)OCCO3)C1 (stereo not drawn) | 35.7 | nt | nt | nt | i | nt | i
Cc1cc2cc(CNC(=O)c3ccc(S(=O)(=O)N4CCCCC4)cc3)ccc2n1C | 33 | i | i | nt | i | i | i
CCn1c(/C=C/N(C(C)=O)c2ccccc2)[n+](CC)c2ccc(Cl)cc21 | i | i | i | i | i | i | nt
C[C@@H]1CN([C@@H](C)CO)C(=O)c2cc(C#Cc3ccccn3)cnc2O[C@@H]1CN(C)Cc1ccccc1 | nt | nt | nt | i | nt | nt | nt
C[C@H](CO)N1C[C@H](C)[C@@H](CN(C)S(C)(=O)=O)OCCCC[C@H](C)Oc2ccc(NS(=O)(=O)c3ccccc3)cc2C1=O | nt | i | i | i | i | i | nt
Nc1nonc1-n1nnc(C(=O)N/N=C/c2ccccc2Cl)c1-c1ccc2c(c1)OCO2 | 25 | i | i | i | i | i | i
CNC[C@@H]1Oc2cc(-c3cncnc3)ccc2S(=O)(=O)N([C@@H](C)CO)C[C@H]1C | nt | i | i | i | i | i | nt
Cc1cccn2c(=O)c(/C=N/O)c(Nc3ccccc3F)nc12 | 20 | i | i | i | nt | i | i
C[C@H]1CN(C)C(=O)Cc2cc(N)ccc2O[C@H]1CN(C)C(=O)OC(C)(C)C | nt | nt | nt | i | nt | nt | nt
COc1cc(C2C(C#N)=C(N)Oc3cc(C)n(CCc4ccccc4)c(=O)c32)cc2c1OCO2 (stereo not drawn) | 68 | nt | nt | nt | i | nt | i
O=C(NCc1ccc2c(c1)OCO2)C1CCN(C(=O)Nc2ccc(Cl)cc2)CC1 | 20 | nt | nt | nt | i | nt | i
Cc1noc(C)c1NC(=O)N[C@@H]1CC[C@H](CC(=O)NCc2ccc(Cl)c(Cl)c2)O[C@H]1CO | nt | i | ? | i | i | i | nt
SMILES | dFosB act-1 | RAD52 anneal inh | DENV2 CPE rescue | GSIS activator | RAD54 inh | MLL AF4-AF9 inh | dFosB act-2
COc1ccccc1NC(=O)Nc1nc2ccc(S(N)(=O)=O)cc2s1 | 49.2 | i | i | i | i | i | i
O=C(COc1ccc(/C=N/NC(=O)c2ccccc2O)cc1)Nc1ccc([N+](=O)[O-])cc1 | 24.4 | i | i | i | i | i | i
CCCNC(=O)C[C@@H]1CC[C@@H]2[C@@H](COc3ccc(NC(=O)CCC)cc3C(=O)N2C)O1 | nt | i | i | i | i | i | nt
COc1cccc(/C=C2/SC(=S)N(CCC(=O)N3CCOCC3)C2=O)c1 | i | i | i | i | i | i | nt
C[C@H]1CCCCO[C@H](CN(C)S(=O)(=O)c2ccc(Cl)cc2)[C@@H](C)CN([C@@H](C)CO)C(=O)c2cc(NC(=O)C3CCCCC3)ccc2O1 | nt | i | i | i | i | i | nt
C[C@@H]1CN([C@@H](C)CO)C(=O)c2cc(NC(=O)Cc3cn(C)c4ccccc34)ccc2O[C@H]1CN(C)S(=O)(=O)c1ccc(F)cc1 | nt | i | i | i | i | i | nt
CC(C)NC(=O)Nc1cccc2c1O[C@@H](CN(C)C(=O)Nc1ccc(F)cc1)[C@@H](C)CN([C@@H](C)CO)C2=O | nt | i | i | i | i | i | nt
Cc1ccc(-c2c(C(=O)N/N=C/c3ccc4c(c3)OCO4)nnn2-c2nonc2N)cc1 | 45 | i | i | i | i | i | i
COCCN(C(=O)COc1ccccc1)c1nnc(-c2cccnc2)s1 | 32 | nt | nt | nt | i | nt | i
COc1ccc(OC)c2sc(NC(=O)c3cccc(N4C(=O)CCC4=O)c3)nc12 | 67 | i | i | i | i | i | i
C[C@@H]1CN([C@@H](C)CO)C(=O)Cc2cc(NS(C)(=O)=O)ccc2O[C@H]1CN(C)C(=O)Nc1ccc(C(F)(F)F)cc1 | nt | nt | nt | i | nt | i | nt
Cc1cc(OCC(=O)N2CCN(c3cccc(Cl)c3)CC2)c2c(C)c(C)c(=O)oc2c1 | 39 | i | i | i | i | i | i
Cc1ccccc1NC(=O)CSc1nc2scc(C)c2c(=O)[nH]1 | 27.5 | i | i | i | i | i | i
CC(=O)Nc1ccc(/C=C/c2nc(-c3ccccc3O)n[nH]2)cc1 | 24 | i | i | i | i | i | i
Cc1ccc(C(=O)NNC(=O)CSc2nnc3c(n2)[nH]c2ccc(F)cc23)cc1 | i | nt | nt | nt | i | nt | nt
Cc1ccccc1C(=O)Nc1cccc(NC(=S)NC(=O)c2cccs2)c1 | 50.2 | nt | nt | nt | i | nt | i
COc1cccc(C(=O)NCc2nnc(SCC(=O)Nc3nccs3)n2-c2ccccc2)c1 | 28 | i | i | nt | i | i | i
Cc1ccsc1C(=O)OCC(=O)N(C)c1c(N)n(Cc2ccccc2)c(=O)[nH]c1=O | i | i | i | i | i | i | nt
C/C(=N\NC(=O)c1nnn(-c2nonc2N)c1CSc1ccccc1)c1cccnc1 | i | i | i | i | i | i | nt
Cc1noc(C)c1S(=O)(=O)N(C)C[C@@H]1Oc2c(NC(=O)c3ccc(-c4nccs4)cc3)cccc2C(=O)N([C@@H](C)CO)C[C@@H]1C | nt | i | i | i | i | i | nt
COc1cc(CNCCO)cc(Br)c1OCc1ccccc1Cl | i | nt | nt | nt | i | nt | nt

Assay outcomes as filed in PubChem.
